Compounds with a hit are over-represented: about 10% of the library has one in this group of screens.
HPGD inh – blocks human HPGD enzyme activity | purified HPGD, NADH fluorescence kinetic, PGE2 substrate | Potency, µM, for the others: at the highest dose activity change, negative = inhibition, actives largely listed as inhibitors | 150,000 compounds, 4.3% hits; note: potency is the fitted concentration of half-maximal effect
Target sequence (P15428 whole entry, looked up): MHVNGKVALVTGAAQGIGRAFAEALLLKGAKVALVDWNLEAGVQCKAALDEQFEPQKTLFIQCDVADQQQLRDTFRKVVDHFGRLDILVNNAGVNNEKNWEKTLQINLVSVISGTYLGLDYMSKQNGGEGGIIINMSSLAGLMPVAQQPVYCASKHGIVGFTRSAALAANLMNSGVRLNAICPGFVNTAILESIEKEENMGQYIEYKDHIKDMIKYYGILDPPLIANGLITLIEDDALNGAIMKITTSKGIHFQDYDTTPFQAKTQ
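NADH formation kinetics: reaction with 30 uM PGE2 and 1 mM NAD+ (final), 20 nM enzyme, Tris-HCl pH 8 with Tween 20, after 15 min compound preincubation at room temperature. Fluorescence change, last versus first of five reads.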
ALDH1A1 block – blocks purified human ALDH1A1 activity | AID 1030 | Potency, µM (doses to about 75.3 µM), for inactives: at the top dose activity, negative = inhibition, usual class: inhibitors | Purified ALDH1A1, NADH fluorescence, propionaldehyde substrate | 220,000 compounds, 7.3% hits;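 note: potency is the fitted concentration of half-maximal effect; plate controls were no enzyme wells and a reference inhibitor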
Target sequence (P00352 whole entry, looked up): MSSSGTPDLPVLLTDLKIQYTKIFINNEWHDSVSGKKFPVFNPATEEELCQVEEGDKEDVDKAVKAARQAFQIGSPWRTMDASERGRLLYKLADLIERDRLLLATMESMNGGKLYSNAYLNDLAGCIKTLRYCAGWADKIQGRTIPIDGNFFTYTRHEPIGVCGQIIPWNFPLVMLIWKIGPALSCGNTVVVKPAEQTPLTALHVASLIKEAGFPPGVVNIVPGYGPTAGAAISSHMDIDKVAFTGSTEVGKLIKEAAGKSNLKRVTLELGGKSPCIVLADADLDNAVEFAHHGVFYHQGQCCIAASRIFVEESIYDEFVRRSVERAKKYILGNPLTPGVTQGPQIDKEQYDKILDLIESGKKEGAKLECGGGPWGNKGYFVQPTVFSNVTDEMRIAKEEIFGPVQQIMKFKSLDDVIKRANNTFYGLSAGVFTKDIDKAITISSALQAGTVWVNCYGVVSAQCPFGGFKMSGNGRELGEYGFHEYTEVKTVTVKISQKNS
Lamin A splicing – changes lamin A minigene splicing in HeLa cells. HeLa LMNA splicing GFP/RFP minigene ratio, 48 h. Potency, µM (doses to about 46.1 µM), for inactives: top-dose ratio change, negative = inhibition, usual class: inhibitors. 200,000 compounds, 0.01% hits; active = well fitted inhibition curve with a large enough effect in the signal ratio, with a control signal flat, not every such curve was filed as active; inconclusive = small, poorly fitted or top-dose-only effect, or effect the other way, or a change in a side signal; the % refers to the signal ratio; note: potency is the fitted concentration of half-maximal effect
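S3 HeLa cells stably expressing lamin A-EGFP splicing minigene plus DsRed2, 600 cells/well, 48 h compound exposure at 37C. Laser-scanning cytometry; analysed as GFP (500-530 nm)/RFP (575-640 nm) total intensity ratio; 0.5% DMSO vehicle.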
KinaseGlo FLuc – blocks Kinase-Glo luciferase, a counter-screen artifact; Potency, µM (highest dose often 38.3 µM), for the others: top-dose activity change, negative = inhibition, usual class: inhibitors; AID 1379; Kinase-Glo luciferase, ATP luminescence, 8 min; 200,000 compounds, 0.28% hits; Q27757; active = well fitted inhibition curve with a large enough effect; inconclusive = small, poorly fitted or top-dose-only effect; note: potency is the fitted concentration of half-maximal effect; nearly all actives have a fitted effect of over 60% in size
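Recombinant Kinase-Glo luciferase, 10 uM ATP (linear range), luciferin; imidazole pH 7.2 / KCl / MgCl2 / Tween / BSA buffer; 8 min RT; luminescence.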
PNC assembly inh – inhibitors of perinucleolar compartment assembly. PC3M PTB-GFP, PNC prevalence imaging, 16 h; active compounds read low. activity change (PNC), negative = inhibition, % at 10 µM. 140,000 compounds, 3.1% hits. AID 2417;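 active = readout at or below -70, meaning at least 70% loss of cells showing the perinucleolar compartment, a nuclear body marking cancer cells; inconclusive = readout between -30 and a set limit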;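 note: plate controls were DMSO wells for no effect and camptothecin positive control wells for full effect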
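PC3M cells stably expressing PTB-GFP, 750–1000 cells/well, treated 16 h at 37 °C with compound (23 nl of library stock), in duplicate. After paraformaldehyde fixation and Hoechst stain, imaged at 20x; PNC prevalence scored by image analysis.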
Starred values were filed as active, the others as inactive; ? = inconclusive; / = no result shown; ! = not active in a repeat; [ ] = dose if it differs, or a comment. Unless noted, calls come from the whole dose curve; as a rule, active = well fitted inhibition curve with a large enough effect (not every such curve was filed as active); inconclusive = small, poorly fitted or top-dose-only effect, or another doubt; inactive = no such curve, though single readings can be large or run the other way. Unless noted, % is set by controls: 0 for no effect and ±100 for the full control effect.

SMILES	HPGD inh	ALDH1A1 block	Lamin A splicing	KinaseGlo FLuc	PNC assembly inh
O=C(NNc1nc2ccccc2s1)c1ccc(F)cc1	-11.0%	-11.7%	?	0.6%	-22.7
O=C(O)CCC(=O)N1CCc2cc(S(=O)(=O)NCc3cccs3)ccc21	25.1µM*	4.4%	-2.4%	-3.8%	-10.4
COc1ccc(O)c(CN2CCN(CCc3ccccc3)C(CCO)C2)c1 (stereo not given)	/	-6.8%	?	-2.2%	/
Cc1ccc(-c2cc(-c3ccccc3)[nH]c(=S)c2C#N)cc1	-10.5%	?	-3.7%	2.9%	24.5
O=C(NCCN=C1NS(=O)(=O)c2ccccc21)c1ccncc1	-2.8%	3.4%	9.3%	1.6%	28.7
CC(=O)CSc1nc2cc3c(cc2cc1C#N)OCCO3	/	?	?	4.47µM*	/
CCCOc1ccc(N2C(=O)CC(N3CCN(c4nc5ccccc5s4)CC3)C2=O)cc1 (stereo not given)	-14.8%	14.1µM*	-18.6%	-0.4%	-10.5
Cc1cccc(OCC(=O)Nc2ccccc2C(=O)OCc2cc(=O)n3ccsc3n2)c1	/	/	15.1%[46 µM]	/	/
COCCN(CCOC)c1ncnc2c1c(-c1ccccc1)cn2-c1ccc(C)c(Cl)c1	/	/	-18.5%[46 µM]	/	/
Nc1ccc(C(=O)O)c(O)c1 (tested in a mixture with another compound)	-23.6%	/	/	-6.8%	/
Cc1cc(C)cc(NC(=O)CSc2nccn2C2CCCC2)c1	/	/	14.2%[46 µM]	/	/
CCCn1c(C)nc2c(Nc3ccccc3)nc(C)nc21	-4.8%	2.7%	/	-2.9%	/
O=c1[nH]c2cc([N+](=O)[O-])c([N+](=O)[O-])cc2[nH]c1=O	31.6µM*!	0.6%	?	-1.2%	/
O=C(N/N=C1\CC2CC=CC12)c1ccc(COc2ccccc2)cc1 (stereo not given)	22.4µM*	-4.3%	?	6.3%	35.0
CCOC(=O)c1ccc(Nc2nnc(C(C)(C)C)c(=O)[nH]2)cc1	/	14.1µM*	?	/	19.5
Cc1ccc(-c2nc(-c3ccccn3)no2)cc1Cl	-19.3%	-4.9%	-0.7%	11.2µM*	?
CN(C)C(=O)C1(c2ccccc2)CCN(S(=O)(=O)c2ccccc2)CC1	-9.4%	-6.4%	-0.5%	-1.6%	18.8
CCCCN(CC)CCCNC(=O)c1c(C)oc2ncnc(N3CCOCC3)c12	/	/	4.7%[46 µM]	/	/
O=c1c(Cl)c(N2CCN(c3ccc(F)cc3)CC2)cnn1C12CC3CC(CC(C3)C1)C2	-12.8%	?	-7.0%	2.5%	-23.3
COc1cccc(-n2nnc3c(=O)n(Cc4c(F)cccc4Cl)cnc32)c1	28.2µM*	?	4.5%	0.3%	5.9
CCOC(=O)c1cc(-c2ccc(N3CCOCC3)cc2)nn1-c1ccccc1	-8.7%	-0.3%	?	-1.2%	?
Cc1cccn2c(=O)c(/C=C(\C#N)S(=O)(=O)c3ccccc3)c(N3CCN(C)CC3)nc12	-16.9%	11.2µM*	0.9%	-3.5%	?
CCN1C(C)=C(C)S/C1=C1\SC(=S)N(N)C1=O	/	20µM*	/	-1.5%	/
COc1cccc(Cn2c(=O)cnc3cnc(N4CCOCC4)nc32)c1	?	?	/	0.3%	/
Cc1ccc(N2C(=O)CC(Sc3ncccc3C(=O)O)C2=O)cc1 (stereo not given)	/	-13.9%	/	2.0%	/
SMILES	HPGD inh	ALDH1A1 block	Lamin A splicing	KinaseGlo FLuc	PNC assembly inh
Cc1ccc(COc2ccsc2-c2n[nH]c(=S)n2C)cc1	?	20µM*	8.9%	-3.8%	5.6
CNc1ccccc(-c2ccc3cc4c(cc3n2)OCO4)c1=O	-2.6%	?	-1.1%	?	-109.0*
Cc1cc(C(=O)CN2CCCCC2)c(C)n1-c1ccc(F)cc1	?	-6.3%	-1.0%	0.4%	?
O=C(O)c1ccc(-n2nnnc2SCc2ccccc2)cc1	20µM*	1.6%	3.2%	1.8%	?
O=C1C(Cl)=C(N2CCCCC2)C(=O)N1c1ccccc1	17.8µM*	?	5.8%	-6.7%	?
O=c1[nH]c2c(s1)C(c1ccc(O)cc1)C1C3CCC(C3)C1S2 (stereo not given)	?	11.2µM*	9.3%	-0.6%	?
O=CN(Cc1ccco1)C1(C(=O)NC2CCCCC2)CCCCC1	3.1%	14.1µM*	0.0%	0.4%	5.2
Cc1cn2c(=O)cc(COC(=O)c3ccc(NC(=O)c4ccccc4C)cc3)nc2s1	/	/	-7.4%[46 µM]	/	/
O=C(CCl)Nc1cccc(-c2cnc3ccccc3n2)c1	-15.1%	0.891µM*	?	-5.2%	?
O=C(c1cccnc1)N1CCN(C(=O)c2ccco2)CC1	-19.0%	1.2%	-3.0%	3.3%	-100.0*
CCCCc1nc2c(c3c1CC(C)OC3)CN(CCC(C)C)CC2 (stereo not given)	/	-1.2%[13.5 µM]	/	/	/
Cc1[nH]nc(SCC(=O)N2CCCCC2)c1[N+](=O)[O-]	28.2µM*	?	3.7%	-9.8%	27.3
CCOc1ccc(NC(=O)CC)cc1	/	12.9%	-8.7%[46 µM]	0.7%	/
CCOc1ccc(C(=O)Nc2nc(-c3ccc(Br)cc3)ns2)cc1	/	/	13.7%[46 µM]	/	/
CCCC(=O)NCc1ccc2c(c1)cc(C)n2C	7.94µM*	-4.7%	6.2%	-0.2%	46.9
Fc1ccccc1/C=C1\CCCC2=C1NC(=S)NC2c1ccccc1F (stereo not given)	/	0.794µM*	?	4.2%	/
Cc1ccc(CNC(=O)CCS(=O)(=O)c2ccc(Br)s2)o1	-16.2%	22.4µM*	6.9%	-0.7%	-1.8
Cc1cccc(CNC(=O)c2oc3c(c2C)-c2nn(Cc4ccccc4Cl)cc2CC3)c1	/	/	29.5%[46 µM]	/	/
O=C(CSc1cccc[n+]1[O-])Nc1ccccc1Oc1ccccc1	/	14.1µM*	/	-2.2%	/
O=[N+]([O-])c1ccc2c(c1)Cc1cc(N=Cc3ccc4c(c3)OCO4)ccc1-2	-3.0%	-3.0%[13.5 µM]	/	2.9%[7.66 µM]	/
O=C(/C=C/c1ccccc1)c1ccc(NC2=NCCCS2)cc1	14.1µM*	-7.2%	5.7%	8.7%	?
CC(=O)Nc1ccc(C2=NN(C)C(=NCc3ccccc3)SC2)cc1	/	2.82µM*	4.9%[46 µM]	-0.2%	/
COc1cccc(C(=O)N2CCCc3ccccc32)c1	-8.3%	-12.5%	19.0%	-7.9%	-85.0*
CCCSc1nnc(NC(=O)Nc2ccc(F)cc2)s1	-0.2%	-5.5%	-13.0%	-2.7%	-82.5*
COc1ccc(Cl)cc1NC(=S)NNC(=O)c1cccs1	/	10µM*	-5.4%[46 µM]	-12.2%	/
SMILES	HPGD inh	ALDH1A1 block	Lamin A splicing	KinaseGlo FLuc	PNC assembly inh
CC(C)CN1CC[C@@]2(CCCN(C(=O)c3ccco3)C2)C1	-4.5%	0.447µM*	/	-0.8%	/
CC1=C/C(=N\NC(=O)c2ccc(O)cc2)CC1	/	3.2%	-5.0%	/	-16.8
CC(C)=CCN1CCN(Cc2cnc(N3CCOCC3)s2)CC1CCO (stereo not given)	/	25.1µM*	/	-3.4%	/
COc1cc(OC)cc(C(=O)NCC(c2cccs2)S(=O)(=O)c2ccc(F)c(C)c2)c1 (stereo not given)	/	/	-15.2%[46 µM]	/	/
CCN(CC)CCNC(=O)c1ccc2c(c1)ncn2C1CCCCC1	-2.3%	-6.9%	-4.6%[0.0737 µM]	1.3%	-22.0
CCn1c(O)c(/C=N/N=C2CCCC2)c2ccc(C3=NNC(=O)CC3)cc21	15.8µM*	?	10.5%	-1.2%	-18.1
CC(C)(C)OC(=O)N[C@@H](Cc1ccccc1)c1nnc(S(=O)(=O)Cc2ccccc2)o1	3.55µM*	?	?	1.0%	14.0
CCOc1ccc(NC(=O)CC2C(=O)N(C)C(=S)N2CCCc2ccccc2)cc1 (stereo not given)	-4.7%	?	?	1.9%	?
